FBW7 act – FBW7 E3 ligase activators, primary screen, biochemical, AlphaScreen, human. normalized activity (activation), % at 26.1 µM. F-box/WD repeat-containing protein 7 (Homo sapiens), Q969H0. 650,000 compounds, 0.13% hits. AlphaScreen FBW7–phospho-cyclin E peptide binding, activator screen; in the data active = normalized activity above about 1.9%;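 note: purified mutant Fbw7 with reduced substrate affinity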
GPR151 activ – activators of human GPR151, primary screen, cell-based, PathHunter beta-arrestin, luminescence; PathHunter beta-arrestin GPR151 cells; activation, % at 11.2 µM; G-protein coupled receptor 151 (Homo sapiens), Q8TDV0; 650,000 compounds, 1% hits; in the data active = activation above about 4.9%;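 note: 0% = median of compound wells and 100% = cells with positive control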
MITF primary – MITF inhibitors, primary screen, biochemical, AlphaScreen, human | AlphaScreen MITF homodimerization, bead proximity signal | inhibition, % at 2.6 µM | 650,000 compounds, 0.91% hits; in the data active = inhibition above about 50%;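 note: 0% = vehicle wells with protein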
Target sequence (O75030 whole entry, looked up): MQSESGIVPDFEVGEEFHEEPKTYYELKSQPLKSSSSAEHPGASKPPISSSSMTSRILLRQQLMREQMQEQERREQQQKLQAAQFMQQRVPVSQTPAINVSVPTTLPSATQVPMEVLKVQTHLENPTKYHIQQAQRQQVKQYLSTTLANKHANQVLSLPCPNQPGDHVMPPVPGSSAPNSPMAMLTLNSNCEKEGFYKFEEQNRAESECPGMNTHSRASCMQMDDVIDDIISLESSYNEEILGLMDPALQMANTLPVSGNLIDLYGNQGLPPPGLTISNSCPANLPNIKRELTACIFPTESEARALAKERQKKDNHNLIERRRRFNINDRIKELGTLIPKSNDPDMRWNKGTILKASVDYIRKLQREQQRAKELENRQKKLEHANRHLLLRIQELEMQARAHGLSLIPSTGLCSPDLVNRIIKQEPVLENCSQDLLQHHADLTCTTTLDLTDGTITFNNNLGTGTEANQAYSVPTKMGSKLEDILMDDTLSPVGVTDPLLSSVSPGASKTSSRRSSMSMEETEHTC
TEAD-YAP inh – TEAD-YAP interaction inhibition, primary screen, TEAD-YAP interaction inhibitor project, luminescence, HEK-TIYL cells; TEAD-Gal4/YAP UAS-luciferase luminescence; inhibition, % at 9.12 µM; 640,000 compounds, 1.4% hits; AID 1259422, 2018; in the data active = inhibition above about 32%;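 note: 0% = median of test compound wells and 100% = reference inhibitor wells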
MITF confirm – MITF inhibitors, retest of hits, confirmation, biochemical, AlphaScreen, triplicate. shares compounds with MITF primary. AID 1259372, 2018. 4,700 compounds, 16% hits. AlphaScreen MITF homodimerization, biotin/His-MITF beads. inhibition, % at 2.6 µM;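 active = inhibition above a cutoff derived from the DMSO control wells, cut at about 28% in these data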;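 note: 0% = MITF dimer wells with DMSO only; inhibitors lower the bead chemiluminescence by keeping MITF from dimerizing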
AlphaScreen DR – AlphaScreen optical interference compounds, dose response, counter-screen, biochemical, HTS | 480 compounds, 6% hits | IC50, µM | shares compounds with MITF primary | AlphaScreen optical interference counterscreen, cell-free; call rule not given here
AS interf ctr – AlphaScreen optical interference compounds, counter-screen for MITF inhibitor project, biochemical, triplicate; 4,700 compounds, 7.6% hits; inhibition, % at 2.6 µM; LysRS AlphaScreen counterscreen, signal interference; shares compounds with MITF primary; AID 1259376, 2018;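 active = inhibition above a cutoff derived from the DMSO control wells, cut at about 30% in these data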
* = called active by the depositor; x = no result shown. Hits are enriched below; roughly 3.5% of the tested compounds scored in any of these assays.

SMILES	FBW7 act	GPR151 activ	MITF primary	TEAD-YAP inh	MITF confirm	AS interf ctr	others
CCC1=Nc2cc(C(=O)NC)ccc2Sc2ccccc21	-0.2	0.4	-14.6	2.8	x	x
COc1ccccc1Cc1nc2ccccc2nc1SCC(=O)Nc1ccc(OC)c(OC)c1	0.1	4.2	73.0*	-26.0	3.6	-6.0
CCN(CC)c1ccc(C(c2c(C)[nH][nH]c2=O)c2c(C)[nH][nH]c2=O)cc1	-0.7	0.4	77.4*	10.3	71.1*	-1.6
COc1ccc2oc(=O)c(-c3nnc(-c4ccc(Cl)cc4)o3)cc2c1	0.4	-0.8	83.9*	4.4	2.9	7.4
Cc1ccccc1Nc1nc(-c2c(C)nc3sccn23)cs1	-0.1	-1.4	-4.2	-4.2	x	x
CCc1ccc(CN2CCN(Cc3ccc(OC)cc3OC)CC2)cc1	0.6	-1.4	65.8*	-10.2	-9.1	-1.6
Cc1ccc(Nc2nc(CSc3nnnn3C)cs2)cc1	-0.2	0.3	0.8	-42.4	x	x
O=C(CC(NCc1ccccn1)C(=O)O)Nc1ccccc1Cl (stereo not given)	-0.2	-0.1	103.8*	-2.2	88.8*	100.3*
COc1ccc(C(=O)CN2CCN(C)CC2)cc1	0.2	0.0	76.5*	-7.0	-0.3	4.3
NC(=O)c1ccc(N=Cc2cc3c(cc2[N+](=O)[O-])OCO3)cc1	-0.5	-1.2	58.0*	-6.0	75.9*	9.5	AlphaScreen DR=>6.48
COc1ccc(C(=O)Nc2cc(C(=O)N3CC=C(c4ccccc4)CC3)ccc2N2CC3CC(C2)c2cccc(=O)n2C3)cc1 (stereo not given)	-0.2	-0.5	5.9	-9.3	x	x
CCc1ccc(CN2CCN(S(=O)(=O)Cc3ccccc3)CC2)cc1	-0.3	-1.8	60.0*	15.1	6.5	12.8
O=[N+]([O-])c1ccccc1CN1CCC(N2CCc3ccccc3C2)CC1	-0.2	-1.9	71.5*	5.7	13.1	27.3
O=C(NCc1ccc(F)cc1)C(c1cccnc1)N(C(=O)c1csnn1)C1CCCC1 (stereo not given)	0.0	-0.5	2.4	-13.6	x	x
CCCCC(=O)Nc1nnc(S(=O)(=O)N(CC(C)C)c2ccc(C)cc2)s1	-0.2	-0.6	-10.5	3.6	x	x
CC(C)C(=O)N1CCN(CC(O)COc2ccccc2C(C)C)CC1 (stereo not given)	-0.1	-0.5	51.9*	4.5	9.8	11.6
COc1cccc(C(=O)N2CCN(Cc3cccc(Br)c3)CC2)c1	0.8	-1.5	54.3*	10.2	-3.4	-2.5
CS(=O)(=O)N(CC(=O)Nc1cccnc1)c1ccc(I)cc1	-0.1	-0.1	17.6	-8.5	x	x
O=C(CNCc1cccnc1)Nc1ccccc1	-0.2	-0.3	40.2	0.5	x	x
O=C(Cc1c(F)cccc1Cl)N1CCC(c2cccnc2)CC1	0.1	0.6	4.4	5.0	x	x
CC(C)(C)C(=O)NC(=S)Nc1cccc([N+](=O)[O-])c1	0.2	-1.6	57.7*	-2.9	-7.5	-2.7
COC(=O)c1ccc(C2Nc3ccc(Cl)cc3C3C=CCC32)cc1 (stereo not given)	-0.2	-0.1	4.7	-21.8	x	x
Cc1cccc(OCC(=O)Nc2ccc(OC(C)C)cc2)c1	0.0	0.8	21.1	-3.9	x	x
CCn1c2ccccc2c2cc(CN3CCN(C(=O)c4ccc(F)cc4)CC3)ccc21	-0.3	3.7	54.6*	-13.9	5.2	6.7
O=S(=O)(c1ccc2ccccc2c1)N1CCN(Cc2ccncc2)CC1	-0.2	0.5	79.5*	1.3	10.9	0.4
c1ccc(CN2CCN(C3CCN(Cc4cccnc4)CC3)CC2)cc1	-0.1	2.7	38.2	0.3	x	x
COc1cccc(NC(=O)Nc2nnc(C3CCCCC3)s2)c1	-0.1	1.0	-5.7	-11.8	x	x
COc1cccc(Nc2nc(-c3ccccc3Cl)nc3ccccc23)c1	-0.1	-0.3	52.3*	27.8	2.7	9.3
Clc1cc(CNC2CCN(Cc3ccccc3)CC2)cc2c1OCCO2	-0.2	-0.1	58.0*	3.1	10.2	10.3
Cc1cc(N2CCCCC2)nc2ccc(NC(=O)c3cccnc3)cc12	0.6	0.2	52.8*	-5.8	-7.3	-0.2
